Screening data from PubChem BioAssay.
Only some compounds are listed: those with a hit (about 3.4% of all), similar ones and a draw of the others.
Tau fibril ThT: qHTS for Inhibitors of Tau Fibril Formation, Thioflavin T Binding; Microtubule-associated protein tau (Homo sapiens), P10636; recombinant tau K18 P301L, heparin-induced fibrillization, ThT fluorescence; Potency, µM (titrated, usually from 57.4 µM), without a hit: top-dose activity, negative = inhibition, hits mostly inhibitors; actives 2.1% (n = 270,000); AID 1460, 2008; also: nearly all actives have a fitted effect of over 55% in size
Target sequence (P10636 561-689 P618L limits assumed): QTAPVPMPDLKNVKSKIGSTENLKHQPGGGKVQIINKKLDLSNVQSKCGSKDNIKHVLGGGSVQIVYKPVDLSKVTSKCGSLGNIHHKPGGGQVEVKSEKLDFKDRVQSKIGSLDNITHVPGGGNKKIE
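Heparin-induced (20 uM) aggregation of recombinant human K18 P301L tau, 15 uM unlabeled with 0.24 uM labeled, pH 7 acetate buffer, 6 hr at 37 C with compound. Fibrils quantified by 30 uM ThT fluorescence after 1 hr ambient incubation.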
Tau fibril FP: qHTS for Inhibitors of Tau Fibril Formation, Fluorescence Polarization; Microtubule-associated protein tau (Homo sapiens), P10636; K18 P301L tau heparin fibrillization, Alexa594 FP, 6 h; Potency, µM (series often up to 57.7 µM), without a hit: at the top dose activity, negative = inhibition, hits mostly inhibitors; actives 0.39% (n = 280,000); AID 1468, 2008; also: nearly all actives have a fitted effect of over 55% in size
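Human tau K18 […] P301L fragment, 15 uM unlabeled plus 0.24 uM Alexa 594-labeled tau (final), with compound and 20 uM heparin in 100 mM sodium acetate pH 7; 6 hr at 37 C, then Alexa 594 FP read.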
GoLoco inh red: qHTS Assay for Inhibitors of RGS12 GoLoco Motif Activity (Red Fluorophore); Gai1:RGS12 GoLoco peptide FP, rhodamine, 10 min; actives 0.44% (n = 230,000); AID 880, 2007; Potency, µM (top dose mostly 61.6 µM), inactives show at the highest dose activity, negative = inhibition, most hits filed as inhibitors; Guanine nucleotide-binding protein G(i) subunit alpha-1 (Homo sapiens), P63096; active = well fitted inhibition curve with a large enough effect, not every such curve was filed as active; inactive = no such curve, though single readings can be large or run the other way; also: nearly all actives have a fitted effect of over 30% in size
Tau fluor counter: Counterscreen qHTS for Inhibitors of Tau Fibril Formation, Fluorescence Polarization; tau K18 P301L (four-repeat tau fragment) Alexa594 fluorescence, heparin fibrillization; Potency, µM (doses to about 57.7 µM), without a hit: at the highest dose activity change, negative = decrease; actives 0.93% (n = 280,000); also: nearly all actives have a fitted effect of over 55% in size
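Human K18 P301L tau (15 uM unlabeled plus 0.24 uM Alexa 594-labeled, final) in 100 mM sodium acetate pH 7 was mixed with compound and 20 uM heparin and incubated 6 hr at 37 C.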
KDM4E inh: qHTS Assay for Inhibitors of Human Jumonji Domain Containing 2E (JMJD2E); Lysine-specific demethylase 4E (Homo sapiens), B2RXH2; JMJD2E catalytic domain, FDH-coupled NADH fluorescence (FDH is formaldehyde dehydrogenase); Potency, µM (titrated, usually from 57.1 µM), inactives show at the top dose activity change, negative = inhibition, most hits filed as inhibitors; actives 1.6% (n = 230,000); active = well fitted inhibition curve with a large enough effect, not every such curve was filed as active; inconclusive = small, poorly fitted or top-dose-only effect, or another doubt; inactive = no such curve, though single readings can be large or run the other way;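 also: 0% = wells with enzyme and -100% = buffer wells without enzyme; nearly all actives have a fitted effect of over 50% in size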
Target sequence (B2RXH2 1-337 limits assumed): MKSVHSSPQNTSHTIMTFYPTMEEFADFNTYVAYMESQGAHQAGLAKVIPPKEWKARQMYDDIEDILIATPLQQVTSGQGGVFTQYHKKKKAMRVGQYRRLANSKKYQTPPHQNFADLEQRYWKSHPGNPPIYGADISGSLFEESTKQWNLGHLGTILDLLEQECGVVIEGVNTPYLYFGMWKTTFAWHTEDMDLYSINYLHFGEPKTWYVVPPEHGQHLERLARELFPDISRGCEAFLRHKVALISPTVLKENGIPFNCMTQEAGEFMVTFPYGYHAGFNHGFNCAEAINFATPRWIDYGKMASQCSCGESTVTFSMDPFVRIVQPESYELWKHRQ
* hit, by the source's call; [ ] = dose if it differs, or a comment. Unless noted, calls follow the shape of the dose curve; as a rule, active = well fitted curve in the direction sought with a large enough effect; inconclusive = small, poorly fitted or top-dose-only effect, or another doubt; inactive = no such curve, though single readings can be large; an effect the other way counts as inactive or inconclusive. Unless noted, % is scaled to controls: 0 for no effect and ±100 for the full control effect; potency is read from the fitted curve at half-maximal effect.

For OCCN1CCN(C(=S)c2ccc(Cl)c(Cl)c2)CC1 the results were Tau fibril ThT 7.94µM*, Tau fibril FP inconclusive, GoLoco inh red -5.3%, Tau fluor counter -21.7% and KDM4E inh -27.2%.
Cc1cc(-c2csc(N)n2)c(C)n1Cc1ccco1 was read as Tau fibril ThT 15.8µM*, Tau fibril FP -13.4%, GoLoco inh red 75.4%, Tau fluor counter inconclusive and KDM4E inh -2.5%.
Screening COc1cccc(Cn2c(C)c(CNCc3cccc(C)c3)c(C(=O)O)c2C)c1 returned Tau fibril ThT -2.2%, Tau fibril FP 11.1% and Tau fluor counter 2.6%.
Screening O=C(/C(=C/c1ccc(Cl)cc1)c1nc2ccccc2[nH]1)c1cccs1 returned Tau fibril ThT 15.8µM*, Tau fibril FP inconclusive, GoLoco inh red 27.9%, Tau fluor counter -28.6% and KDM4E inh -1.3%.
Screening COc1ccc(CCN(/C=C2\Sc3ccccc3C2=O)C(C)=O)cc1OC returned Tau fibril ThT inconclusive, Tau fibril FP 5.8%, GoLoco inh red 19.6%, Tau fluor counter -18.2% and KDM4E inh 31.6µM*.
CCc1ccccc1N1CSC2=C(C#N)C(c3cc(OC)c(OC)cc3OC)CC(=O)N2C1 (centres undefined) was read as Tau fibril ThT 28.2µM*, Tau fibril FP inconclusive, GoLoco inh red -35.9%, Tau fluor counter -25.7% and KDM4E inh inconclusive.
For COc1ccc(C)cc1NS(=O)(=O)c1ccc2[nH]c(=O)c(=O)[nH]c2c1 the results were Tau fibril ThT -6.9%, Tau fibril FP 6.9% and Tau fluor counter -8.8%.
Screening CCNC(=O)c1ccc(-n2c(-c3ccccc3)cc3c2CCCCC3)cc1 returned Tau fibril ThT 20.5%, Tau fibril FP 11.2µM* and Tau fluor counter inconclusive.
`Cc1cc(C)cc(N=C2NC(=O)/C(=C/c3cccs3)S2)c1` gave Tau fibril ThT inconclusive, Tau fibril FP inconclusive, GoLoco inh red 1.78µM*, Tau fluor counter inconclusive and KDM4E inh -18.2%.
C/C(=C\C(=S)Nc1ccccc1)Nc1ccc2ccccc2c1 was read as Tau fibril ThT 12.6µM*, Tau fibril FP inconclusive, GoLoco inh red 4.4%, Tau fluor counter inconclusive and KDM4E inh inconclusive.
For COC(=O)N1C(C)=Cc2ccccc2C1CC(C)=O (centres undefined) the results were Tau fibril ThT -7.4%, Tau fibril FP -5.4%, GoLoco inh red -2.1%, Tau fluor counter -4.1% and KDM4E inh 8.3%.
`COc1cc(/C=C2\SC(=O)N(Cc3ccc(F)cc3)C2=O)cc([N+](=O)[O-])c1O` gave Tau fibril ThT 14.1µM*, Tau fibril FP 16.3%, GoLoco inh red -6.5%, Tau fluor counter -18.4% and KDM4E inh -12.0%.
Screening COc1ccccc1Nc1nc(-c2sc(NC(=O)c3ccco3)nc2C)cs1 returned Tau fibril ThT 3.55µM*, Tau fibril FP 10.7%, GoLoco inh red 8.6%, Tau fluor counter inconclusive and KDM4E inh -10.9%.
For O=C(Nc1nnc(CC2=CCCCC2)s1)Nc1ccccc1F the results were Tau fibril ThT -2.4%, Tau fibril FP -15.6%, GoLoco inh red 2.2%, Tau fluor counter -21.5% and KDM4E inh 14.4%.
For O=C(O)c1ccccc1C(=O)Nc1nccs1 the results were Tau fibril ThT 8.8%, Tau fibril FP -0.1%, GoLoco inh red 0.4%, Tau fluor counter 8.3% and KDM4E inh -5.2%.
For Cc1ccc(-c2noc(-c3ccccc3NC(=O)C3CC(=O)N(c4ccc(C)cc4)C3)n2)cc1 (centres undefined) the results were Tau fibril ThT inconclusive, Tau fibril FP 0.5% and Tau fluor counter inconclusive.
`N#C/C(=C/c1ccc(N2CCOCC2)o1)C(=O)NC1CCCCC1` gave Tau fibril ThT inconclusive, Tau fibril FP 3.2%, GoLoco inh red -1.1%, Tau fluor counter -25.9% and KDM4E inh inconclusive.
`CCOc1ccc(N(CC)S(=O)(=O)N2CCCC(C(=O)NCc3ccccc3Cl)C2)cc1` (centres undefined) gave Tau fibril ThT -13.1%, Tau fibril FP 11.0% and Tau fluor counter -16.5%.
COc1cc(NC(=O)CSc2nc3nc(C)c(Cc4ccccc4)c(C)n3n2)cc(OC)c1OC was read as Tau fibril ThT -17.0%, Tau fibril FP inconclusive and Tau fluor counter -28.6%.
`O=S(=O)(/C(=C/c1ccc(C(F)(F)F)cc1)c1nc2ccccc2[nH]1)c1ccccc1` gave Tau fibril ThT 28.2µM*, Tau fibril FP inconclusive, GoLoco inh red -4.3%, Tau fluor counter -12.4% and KDM4E inh -4.7%.
`COc1cc(/C=C(\C#N)c2nc3ccc(C)cc3[nH]2)c([N+](=O)[O-])cc1OC` gave Tau fibril ThT 14.1µM*, Tau fibril FP 13.1%, GoLoco inh red 5.2%, Tau fluor counter inconclusive and KDM4E inh 3.9%.
`COc1ccc(-c2csc(Nc3ccc(S(=O)(=O)Nc4cc(C)on4)cc3)n2)cc1C` gave Tau fibril ThT 12.6µM*, Tau fibril FP 13.0%, GoLoco inh red 9.4%, Tau fluor counter inconclusive and KDM4E inh inconclusive.
For CC(C)Cn1cc(C(=O)NCc2cccs2)c2c3ccccc3n(C)c2c1=O the results were Tau fibril ThT 10µM*, Tau fibril FP -4.5%, Tau fluor counter -27.1% and KDM4E inh -5.3%.
`Cc1ccc2nc(NC(=O)CSc3nccn3Cc3ccccc3)sc2c1` gave Tau fibril ThT -11.1%, Tau fibril FP 3.1% and Tau fluor counter inconclusive.
Screening Cn1c(C(C#N)C2=C(Cl)C(=O)N(c3ccccc3)C2=O)nc2ccccc21 (centres undefined) returned Tau fibril ThT 12.6µM*, Tau fibril FP inconclusive, GoLoco inh red 13.7%, Tau fluor counter 15.8µM*[quencher] and KDM4E inh -21.9%.
Oc1cccc(/C=N/NC(=S)NCCN2CCOCC2)c1O was read as Tau fibril ThT -20.5%, Tau fibril FP -4.5%, GoLoco inh red 13.0%, Tau fluor counter -13.2% and KDM4E inh 25.1µM*.
`COc1ccc(OC)c(C(=O)c2c(N)c(-c3nc(-c4ccc(C)c(C)c4)cs3)c3ccccn23)c1` gave Tau fibril ThT inconclusive, Tau fibril FP 8.7% and Tau fluor counter inconclusive.
Screening C=CCn1c(CNc2ccccc2)nnc1SCC(=O)N/N=C/c1ccc(O)cc1O returned Tau fibril ThT -20.2%, Tau fibril FP 7.6%, GoLoco inh red 1.8%, Tau fluor counter -29.1% and KDM4E inh 22.4µM*.
For O=C(Nc1cccc(F)c1)c1ccccc1-c1ccccc1 the results were Tau fibril ThT 0.8%, Tau fibril FP 9.7%, Tau fluor counter -10.2% and KDM4E inh 7.6%.
